# Bioassay records: PubChem BioAssay, National Center for Advancing Translational Sciences (NCATS)
# Hits are enriched below; roughly 5.9% of the tested compounds scored in any of these assays.
# S2 tox = viability counter-screen for ATXN expression inhibitors. S2 cells (HEK-293 line with an ATXN2-luciferase reporter) viability, CellTiter-Fluor protease fluorescence, 24 h. Potency, µM (titrated, usually from 56.7 µM), hits mostly cytotoxic. 400,000 compounds, 0.49% hits; also: nearly all actives have a fitted effect of over 40% in size
# KB-3-1 cytotox = KB-3-1 parental cell cytotoxicity; KB-3-1 viability, CellTiter-Glo ATP luminescence, 72 h; Potency, µM (titrated, usually from 46.1 µM), actives largely listed as cytotoxic; 400,000 compounds, 1.4% hits; AID 1347075; also: % is scaled to controls: 0 for no effect and ±100 for the full control effect; nearly all actives have a fitted effect of over 60% in size
#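 Cells are dispensed, compounds pinned in, plates held at 37 °C for 72 h, then CellTiter-Glo is added and luminescence read after 10 minutes. Cell line: parental KB-3-1 in phenol-red-free DMEM, 10% FBS.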
# ATXN2 expr inh = ATXN2 expression inhibition; HEK-293 ATXN2-luciferase reporter, luminescence, 24 h; Potency, µM (doses to about 57 µM), without a hit: at the highest dose activity change, negative = inhibition, hits mostly inhibitors; 360,000 compounds, 0.72% hits; also: % is scaled to controls: 0 for no effect and ±100 for the full control effect; nearly all actives have a fitted effect of over 55% in size
#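 ATXN2-luciferase reporter cells (luciferase flanked by upstream and downstream ATXN2 gene portions) were treated 24 h at 37 °C with compounds at up to 57 uM. SteadyGlo luminescence gave expression; GF-AFC fluorescence gave viability.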
# TGFb SMAD3 inh = TGF-b pathway inhibition. HepG2 CAGA-GFP TGF-b/SMAD3 reporter, GFP fluorescence, 18 h; TGF-beta stimulated, 500 pg/mL final. Potency, µM (series often up to 46.1 µM), without a hit: at the top dose activity, negative = inhibition, actives largely listed as inhibitors. 410,000 compounds, 1.2% hits. AID 588855; also: % is scaled to controls: 0 for no effect and ±100 for the full control effect; nearly all actives have a fitted effect of over 65% in size
#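 HEPG2 CAGA-GFP reporter cells (1000/well, DMEM with 1% FBS) received compounds, then recombinant TGF-beta at 500 pg/mL final for 18 hours at 37 degrees C. Per-cell GFP summed per well was normalised to unstimulated and stimulated DMSO controls before curve fitting.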
# KB-V1 MDR tox = KB-V1 MDR subline cytotoxicity | KB-V1 MDR cells viability, CellTiter-Glo, 72 h | Potency, µM (titrated, usually from 46.1 µM), most hits filed as cytotoxic | 400,000 compounds, 3.4% hits | AID 1347076; also: % is scaled to controls: 0 for no effect and ±100 for the full control effect; nearly all actives have a fitted effect of over 60% in size
#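 Readout: CellTiter-Glo luminescence, 10 min after addition. Cells: KB-V1 MDR subline, 72 h at 37 degrees C with compound. Analysis: corrected, normalized data fitted to concentration-effect curves.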
# HepG2 viability = HepG2 cytotoxicity, counter-screen for TGF-b inhibitors | HepG2 CAGA-GFP viability, ATP luminescence, 18 h | Potency, µM (series often up to 46.1 µM), for the others: at the top dose activity change, negative = cytotoxicity, most hits filed as cytotoxic | 410,000 compounds, 0.76% hits | AID 588856
#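 HepG2 CAGA-GFP cells (1000/well, DMEM with 1% FBS) received compound, then TGF-beta at 500 pg/mL final, and were incubated 18 hours at 37 degrees C. Viability was read by CellTiter-Glo luminescence. Media-only wells were set as complete cell-killing and DMSO as no toxicity.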
# * = called active by the depositor; i = inactive; ? = inconclusive; . = not tested or not shown; [ ] = another dose, or the depositor's remark. Calls follow the shape of the dose curve; as a rule, active = well fitted curve in the direction sought with a large enough effect; inconclusive = small, poorly fitted or top-dose-only effect, or another doubt; inactive = no such curve, though single readings can be large; an effect the other way counts as inactive or inconclusive. Potency is read from the fitted curve at half-maximal effect.
SMILES,S2 tox,KB-3-1 cytotox,ATXN2 expr inh,TGFb SMAD3 inh,KB-V1 MDR tox,HepG2 viability
CNc1nccc(-c2cccnc2Oc2cc(C(=O)Nc3cccc(C(F)(F)F)c3)ccc2C)n1,.,.,24µM*,.,.,.
Cc1cc(C)c(S(=O)(=O)n2cnc(C)c2)c(C)c1,?,i,9%,1%,i,8%
CCOC(=O)N1CCN(C(=O)c2sc3nc(-c4ccc(F)cc4)cn3c2C)CC1,i,i,-2%,11%,7.3µM*,11%
O=C(CCSCCc1ccccn1)Nc1ccccc1C(F)(F)F,i,i,0%,-12%,i,0%
Cn1c(COc2ccc(Br)cc2)nnc1SC1CCc2ccccc2C1=O (stereo not given),i,?,-20%,?,16µM*,-33%
CCn1c2ccccc2nc2cc3c(cc21)c(Cl)c(=O)c1ccccc13,.,?,.,18µM*,i,-119%
CCC(C(=O)OCC(=O)N1CCN(S(=O)(=O)c2ccc(C)cc2C)CC1)c1ccccc1 (stereo not given),?,i,4%,1%,15µM*,-6%
Cc1ccnc(NC(=O)C2CCN(S(=O)(=O)c3ccc(Cl)c(C(F)(F)F)c3)CC2)c1,i,i,5%,13%,?,-31%
CNC(=S)N/N=C/c1cn(CCOc2ccc(OC)cc2)c2ccccc12,i,i,3%,0%,?,-21%
O=C1Cc2c(-c3ccccc3)cc(-c3cccc(Cl)c3)nc2-c2ccccc2N1,?,?,?,-8%,i,0.89µM*
Clc1ccc2c(c1)NC(c1ccncc1)=NC(c1cccs1)=N2,i,i,10%,3%,i,-11%
O=C(Nc1ccccc1C(F)(F)F)c1ccc2oc(=O)c(S(=O)(=O)c3ccc(F)cc3)cc2c1,i,?,?,?,i,-50%
Cc1ccc(NC(=O)C(=O)NCC(c2cccnc2)N2CCN(C)CC2)cc1C (stereo not given),i,i,-6%,6%,i,-25%
COc1ccc(C(=O)C2C(=O)C(=O)N(Cc3ccco3)C2c2cccs2)cc1 (stereo not given),.,?,.,0%,?,-19%
Cc1ccc(C)c(-n2sc3ccc(F)cc3c2=O)c1,?,i,?,10µM*,i,-53%
COc1ccc(S(=O)(=O)Nc2ccccc2OC)cc1C,i,i,-7%,-4%,?,-1%
COc1ccc(-c2ccnc(SCC(=O)c3ccc(Cl)cc3)n2)cc1,i,i,14%,-9%,?,1%
Cc1ccccc1S(=O)(=O)Nc1nc2ccccc2nc1N1CCc2ccccc2C1,i,i,28%,?,21µM*,-26%
Nn1c(CSc2nc3ccccc3o2)nnc1CSc1nc2ccccc2o1,i,i,-1%,1%,?,-29%
CN1CCN(C(=O)Nc2cccc(Cl)c2)c2cccnc21,i,i,0%,16µM*,i,-53%
Cn1c2ccccc2c2ncn(CCC3=CCCCC3)c(=O)c21,i,i,30%,0%,16µM*,-27%
COc1ccc(N2CC(c3nc(-c4cc(OC)c(OC)c(OC)c4)no3)CC2=O)cc1Cl (stereo not given),.,.,.,6%,.,-2%
O=C(COC(=O)c1ccc(Cl)nc1)Nc1nnc(-c2ccccc2)o1,i,i,6%,0%,15µM*,-2%
COc1ccc(CCNC2=C(Cl)C(=O)N(CCc3ccc(OC)c(OC)c3)C2=O)cc1OC,?,?,?,-10%,21µM*,-23%
CCN1C/C(=C/c2cccc([N+](=O)[O-])c2)C(=O)/C(=C/c2cccc([N+](=O)[O-])c2)C1,4µM*,i,3.2µM*,?,?,-53%
SMILES,S2 tox,KB-3-1 cytotox,ATXN2 expr inh,TGFb SMAD3 inh,KB-V1 MDR tox,HepG2 viability
CCN(CC(=O)Nc1ccccc1-c1ccccc1)Cc1nc2ccccc2c(=O)[nH]1,i,8.2µM*,-24%[11.3 µM],-27%,?,-18%
CC1=C(C(=O)Nc2ccc(C)cc2C)C(c2ccc([N+](=O)[O-])cc2)n2ncc(C(=O)Nc3ccc(F)cc3)c2N1 (stereo not given),.,.,.,-1%,.,2%
COc1ccc(NC(=O)C2CC(c3ccc(OC)c(OC)c3)=NO2)cc1OC (stereo not given),i,i,1%,23%,i,9%
Cc1ccnc(N2CCCC(C(=O)Nc3nnc(C)s3)C2)n1 (stereo not given),i,i,-9%,-3%,i,0%
CC(OC(=O)C1CCCCC1)c1nc2ccccc2[nH]1 (stereo not given),i,i,-6%,-9%,21µM*,11%
Cn1c(=O)oc2cc(S(=O)(=O)NC(Cc3ccccc3)C(=O)Nc3ccc(F)c(Cl)c3)ccc21 (stereo not given),i,i,-13%,4%,i,-22%
CCOc1cc(C#N)c(NC(=O)c2cccc(S(=O)(=O)N3CCOCC3)c2)cc1OCC,i,i,5%,-1%,i,-6%
COc1ccc(C2c3c(n(C)c4ccccc34)C(=O)N2CC(=O)Nc2cc(Cl)ccc2C)cc1 (stereo not given),.,i,.,0%,i,-17%
COc1ccc(Cc2nc3ccc(C(=O)NCCc4ccc(Cl)cc4)cc3o2)cc1,i,i,-21%,1%,i,-1%
Cc1ccc(S(=O)(=O)N2CCN(C(=O)c3ccc(N4CCC(C)CC4)c([N+](=O)[O-])c3)CC2)cc1,?,i,-17%,-11%,18µM*,-22%
CC1(C)CC(=O)C=C(c2ccc(-c3cnc4ccccc4c3)cc2)C1=O,7.9µM*,i,?,-6%,i,-23%
CCCCN(C)c1c(C)nc2ccc(C(=O)NCc3ccc4c(c3)OCO4)cn12,i,i,?,?,?,2%
COc1ccc(CNCC(O)(c2ccc(Cl)cc2)c2ccc(Cl)cc2)cc1,?,?,?,0%,?,10µM*
O=S(=O)(c1ccccc1)c1nc(Nc2ccccc2N2CCOCC2)sc1Cl,i,i,-19%,?,21µM*,-2%
O=C(C[N+]1(CC(O)c2ccccc2)CCOCC1)c1ccccc1 (stereo not given),.,i,.,-26%,i,-41%
Cc1cc2nc(/C=C/c3cccnc3)[nH]c2cc1C,i,1.2µM*,.,?,0.26µM*,9%
Cc1ccccc1Nc1scc(-c2ccc(Cl)cc2)[n+]1-c1ccccc1C,i,9.2µM*,-6%,-26%,i,-26%
CCOc1ccc(NC2=C(OC)C(=O)c3ccccc3C2=O)cc1,?,i,-4%,11µM*,?,-83%
O=C(Nc1cccc(Cl)c1)N1Cc2ccccc2Oc2ncccc21,.,.,.,.,.,-9%
